Data: PubChem BioAssay (Tox21)
Values joined by “and” are separate entries in the source; they are usually repeats but may differ in a detail not shown here. Equal entries are not always repeated. Inconclusive results are not listed. A call without a number means that no potency is given here. A structure can be active in one record and inactive in another. Active and inactive are the calls of the source. Unless noted, the call rests on the fitted dose curve.

What was measured:
[1] = Nuclear factor erythroid 2-related factor 2/antioxidant responsive element (Nrf2/ARE) small molecule agonists: luciferase reporter gene qHTS assay in human keratinocytes (AID 1919969); further: nearly all actives have a fitted effect of over 35% in size; further: potency means the concentration at half of the fitted maximal effect
[2] = biological target: Gonadotropin-releasing hormone receptor (Homo sapiens) (UniProt P30968); assay: Human gonadotropin-releasing hormone receptor (GnRHR) small molecule agonists, calcium flux assay in GnRHR-HEK293 cells (AID 1920063); further: nearly all actives have a fitted effect of over 35% in size; further: potency means the concentration at half of the fitted maximal effect
Chain of Gonadotropin-releasing hormone receptor (Homo sapiens) (P30968 whole entry, looked up): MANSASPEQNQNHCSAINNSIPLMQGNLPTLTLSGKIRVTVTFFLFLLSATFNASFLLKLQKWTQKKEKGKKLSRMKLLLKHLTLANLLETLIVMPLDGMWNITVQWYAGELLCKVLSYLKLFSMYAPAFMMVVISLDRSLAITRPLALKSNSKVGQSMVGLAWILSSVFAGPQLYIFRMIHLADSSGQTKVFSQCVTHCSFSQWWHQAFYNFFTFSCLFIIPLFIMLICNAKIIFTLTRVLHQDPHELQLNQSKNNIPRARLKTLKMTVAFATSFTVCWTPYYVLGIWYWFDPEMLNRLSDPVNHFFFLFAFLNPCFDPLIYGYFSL
Procedure, shortened: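 Stable human GnRHR HEK293 line. 18 h plating, then calcium dye for 1 h at 37 C. Agonist-mode compound addition from DMSO stocks; fluorescence monitored 3 min.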

[3] = biological target: KiSS-1 receptor (Homo sapiens) (UniProt Q969F8); assay: Human kisspeptin (KISS1R) small molecule agonists, calcium flux assay in KISS1R-HEK293 cells (AID 1920064; active means well fitted activation curve with a large enough effect in the repeat runs)
Chain of KiSS-1 receptor (Homo sapiens) (Q969F8 whole entry, looked up): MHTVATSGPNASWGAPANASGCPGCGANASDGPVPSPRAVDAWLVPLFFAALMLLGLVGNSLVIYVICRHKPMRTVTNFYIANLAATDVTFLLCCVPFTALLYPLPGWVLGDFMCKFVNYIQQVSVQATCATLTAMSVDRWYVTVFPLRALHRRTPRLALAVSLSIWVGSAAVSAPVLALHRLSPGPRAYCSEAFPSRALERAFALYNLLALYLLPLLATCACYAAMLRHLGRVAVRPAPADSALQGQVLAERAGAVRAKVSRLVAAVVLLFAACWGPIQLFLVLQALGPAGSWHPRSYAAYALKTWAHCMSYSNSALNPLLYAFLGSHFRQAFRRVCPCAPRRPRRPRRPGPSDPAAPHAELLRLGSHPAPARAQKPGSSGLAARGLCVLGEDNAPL
Procedure, shortened: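 After overnight (18 h) culture at 37 C/5% CO2, human KISS1R-HEK293 cells received calcium dye for 1 h, then test compound; emission at 540 nm (excitation 480 nm) was tracked for 3 min.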

[4] = G protein-coupled receptor (GPCR) small molecule agonists, calcium flux assay: HEK293 wild type cell line counter screen (AID 1920065)
Procedure, shortened: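 Following 18 h incubation at 37 C/5% CO2, plates got calcium dye for 1 h; compounds, ATP or DMSO were then pinned in and fluorescence followed kinetically (480/540 nm).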

[5] = p53 small molecule agonists, cell-based qHTS assay with human liver microsomes (AID 1963577);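 further: p53 response element beta-lactamase reporter cells with liver microsomes plus NADPH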
Procedure, shortened: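 Steps: plate p53RE-bla cells, incubate 5 h at 37 C; add compound in DMSO; add microsomes (0.5 mg/mL final) and NADPH (0.5 mg/mL final); incubate 16 h at 37 C; add LiveBLAzer, 2 h RT; read fluorescence.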

[6] = p53 small molecule agonists, cell-based qHTS assay with human liver microsomes: qHTS cell viability counter screen (AID 1963579); further: nearly all actives have a fitted effect of over 45% in size
Procedure, shortened: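 After the 460/530 nm beta-lactamase read, CellTiter-Glo was added to the same wells and luminescence measured after 30 min at room temperature, giving viability of p53RE-bla cells treated 16 h with compounds plus microsomes and NADPH.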

[7] = p53 small molecule agonists, cell-based qHTS assay with rat liver microsomes: qHTS cell viability counter screen (AID 1963580); further: nearly all actives have a fitted effect of over 45% in size
Procedure, shortened: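 Counter screen for cytotoxicity under metabolic activation: rat liver microsomes and NADPH, 0.5 mg/mL final each, added with compounds to p53RE-bla HCT-116 cells; 16 h at 37 C, then ATP luminescence read.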

[8] = p53 small molecule agonists, cell-based qHTS assay: qHTS cell viability counter screen (AID 1963581); further: nearly all actives have a fitted effect of over 45% in size
Procedure, shortened: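 qHTS counter screen: 16 h compound exposure at 37 C of p53RE-bla HCT-116 cells (4,000 per well, seeded 5 h prior), cell viability by ATP luminescence.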

[9] = p53 small molecule agonists, cell-based qHTS assay (AID 1963582; active means well fitted activation curve with a large enough effect in the signal ratio in the repeat runs, not every such curve was filed as active; the % refers to the signal ratio)
Procedure, shortened: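 Measured: fluorescence from cleaved LiveBLAzer substrate. System: p53RE-bla cells, 16 h compound treatment at 37 C, 2 h substrate step at room temperature.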

[10] = biological target: 5-hydroxytryptamine receptor 2A (Homo sapiens) (UniProt P28223); assay: 5-hydroxytryptamine receptor 2A (HTR2A) small molecule agonists, cell-based qHTS assay (AID 1963587); further: nearly all actives have a fitted effect of over 30% in size
Chain of 5-hydroxytryptamine receptor 2A (Homo sapiens) (P28223 whole entry, looked up): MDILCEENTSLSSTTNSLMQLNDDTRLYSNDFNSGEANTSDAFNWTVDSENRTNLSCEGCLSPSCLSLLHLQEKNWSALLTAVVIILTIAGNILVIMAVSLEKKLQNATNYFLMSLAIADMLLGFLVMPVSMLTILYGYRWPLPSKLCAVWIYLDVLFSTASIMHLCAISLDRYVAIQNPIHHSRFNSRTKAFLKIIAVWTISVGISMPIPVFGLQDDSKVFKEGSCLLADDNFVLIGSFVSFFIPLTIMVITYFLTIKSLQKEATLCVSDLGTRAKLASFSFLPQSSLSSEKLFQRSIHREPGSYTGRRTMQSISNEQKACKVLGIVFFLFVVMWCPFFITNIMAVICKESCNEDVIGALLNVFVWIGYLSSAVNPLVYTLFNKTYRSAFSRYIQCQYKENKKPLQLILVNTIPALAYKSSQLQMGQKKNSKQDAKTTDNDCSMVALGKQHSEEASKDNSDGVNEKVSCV
Procedure, shortened: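 HTR2A-CHO cells, plated 18 h at 37 C/5% CO2, dye-loaded 1 h at 37 C; compounds in DMSO added by pin tool (agonist mode). Intracellular calcium flux read as kinetic fluorescence on FDSS over 2 min at 1 s intervals.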

[11] = biological target: Muscarinic acetylcholine receptor M1 (Homo sapiens) (UniProt P11229); assay: Cholinergic receptor muscarinic 1 (CHRM1) small molecule antagonists, cell-based qHTS assay (AID 1963588); further: nearly all actives have a fitted effect of over 40% in size
Chain of Muscarinic acetylcholine receptor M1 (Homo sapiens) (P11229 whole entry, looked up): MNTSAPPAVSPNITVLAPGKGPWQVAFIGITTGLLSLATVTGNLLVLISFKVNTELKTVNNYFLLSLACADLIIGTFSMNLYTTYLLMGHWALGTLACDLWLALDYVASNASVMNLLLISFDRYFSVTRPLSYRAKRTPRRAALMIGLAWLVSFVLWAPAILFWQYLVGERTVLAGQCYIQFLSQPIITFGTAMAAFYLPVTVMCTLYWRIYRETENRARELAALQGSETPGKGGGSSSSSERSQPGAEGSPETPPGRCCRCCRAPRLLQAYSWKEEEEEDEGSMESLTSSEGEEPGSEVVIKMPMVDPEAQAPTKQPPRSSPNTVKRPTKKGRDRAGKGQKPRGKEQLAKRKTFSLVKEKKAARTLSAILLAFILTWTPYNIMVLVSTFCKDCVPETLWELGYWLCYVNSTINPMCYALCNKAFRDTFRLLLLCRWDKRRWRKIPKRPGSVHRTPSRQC
Procedure, shortened: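 Compounds were tested at 15 concentrations in three independent runs. Dye-loaded CHRM1-CHO cells were exposed 5 min at room temperature before stimulation by acetylcholine added at 50nM. Intracellular calcium was read kinetically on FDSS for 3 min.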

[12] = biological target: Muscarinic acetylcholine receptor M1 (Homo sapiens) (UniProt P11229); assay: Cholinergic receptor muscarinic 1 (CHRM1) small molecule agonists, cell-based qHTS assay (AID 1963589); further: nearly all actives have a fitted effect of over 35% in size
Procedure, shortened: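 Kinetic fluorescence (1 s intervals) of calcium-sensitive dye in human M1 CHO cells after compound addition; cells pre-incubated 18 h at 37 C/5% CO2 and dye-loaded 1 h.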

[13] = cAMP Responsive Elements (CRE) small molecule agonists, cell-based qHTS assay (AID 1963590)
Procedure, shortened: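 Test agents in DMSO were incubated 3 h at 37 C/5% CO2 with CRE-bla HEK 293T cells seeded 18 h earlier; LiveBLAzer B/G FRET substrate was added and read after 2 h at room temperature.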

[14] = cAMP Responsive Elements (CRE) small molecule antagonists, cell-based qHTS assay (AID 1963591; active means well fitted inhibition curve with a large enough effect in the signal ratio in the repeat runs, not every such curve was filed as active; the % refers to the signal ratio)
Procedure, shortened: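 Reporter line CRE-bla HEK 293T in dialyzed-FBS DMEM; cells preincubated 18 h, treated 3 h with compound plus NKH477 (0.25 uM final); LiveBLAzer FRET, 2 h RT.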

[15] = biological target: Beta-2 adrenergic receptor (Homo sapiens) (UniProt P07550); assay: Adrenergic beta2 receptor (ADRB2) small molecule antagonists, cell-based qHTS assay (AID 1963592); further: series mostly up to about 92 µM; nearly all actives have a fitted effect of over 50% in size
Chain of Beta-2 adrenergic receptor (Homo sapiens) (P07550 whole entry, looked up): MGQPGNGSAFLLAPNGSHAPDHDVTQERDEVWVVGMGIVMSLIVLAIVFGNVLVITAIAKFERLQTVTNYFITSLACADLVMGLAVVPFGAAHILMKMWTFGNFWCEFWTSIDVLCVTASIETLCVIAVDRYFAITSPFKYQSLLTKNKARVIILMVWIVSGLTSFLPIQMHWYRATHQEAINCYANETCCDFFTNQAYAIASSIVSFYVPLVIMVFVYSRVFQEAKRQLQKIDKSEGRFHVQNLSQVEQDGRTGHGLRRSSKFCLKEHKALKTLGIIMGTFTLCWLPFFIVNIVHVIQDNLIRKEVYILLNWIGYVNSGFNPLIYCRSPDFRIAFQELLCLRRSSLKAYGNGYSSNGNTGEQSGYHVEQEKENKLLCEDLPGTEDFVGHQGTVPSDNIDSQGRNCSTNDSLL
Procedure, shortened: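 Assay format: CHO-ADRB2 cells, 18-20hr seeding at 37C/5% CO2, then compound plus 1nM isoproterenol agonist mix for 0.5hr RT. Homogeneous time-resolved fluorescence cAMP detection after 1hr, expressed as 665/615 nm ratio.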

[16] = biological target: D(2) dopamine receptor (Homo sapiens) (UniProt P14416); assay: Dopamine D2 receptor (DRD2) small molecule agonists, cell-based qHTS assay (AID 1963594); further: nearly all actives have a fitted effect of over 35% in size
Chain of D(2) dopamine receptor (Homo sapiens) (P14416 whole entry, looked up): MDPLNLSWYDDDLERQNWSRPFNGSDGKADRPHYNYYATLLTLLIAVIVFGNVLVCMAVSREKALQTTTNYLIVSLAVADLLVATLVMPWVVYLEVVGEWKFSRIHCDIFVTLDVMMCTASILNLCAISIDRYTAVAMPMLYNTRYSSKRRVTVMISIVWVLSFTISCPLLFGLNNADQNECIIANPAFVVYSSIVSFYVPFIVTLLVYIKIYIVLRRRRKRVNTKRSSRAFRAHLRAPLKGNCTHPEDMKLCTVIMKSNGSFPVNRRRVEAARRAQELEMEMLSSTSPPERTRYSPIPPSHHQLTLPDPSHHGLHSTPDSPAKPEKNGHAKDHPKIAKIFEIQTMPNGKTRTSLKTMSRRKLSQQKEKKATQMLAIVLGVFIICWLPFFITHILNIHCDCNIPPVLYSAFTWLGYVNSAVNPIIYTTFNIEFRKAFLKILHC
Procedure, shortened: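 HEK293 cells stably expressing DRD2 were cultured 24 h at 37 C, then given Ro20-1724 (0.1 mM final) and compounds for 10 min at room temperature. NKH477 (200nM) was then added for 30 min. cAMP was read by HTRF.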

[17] = biological target: 5-hydroxytryptamine receptor 2A (Homo sapiens) (UniProt P28223); assay: 5-hydroxytryptamine receptor 2A (HTR2A) small molecule antagonists, cell-based qHTS assay (AID 1963586); further: nearly all actives have a fitted effect of over 45% in size; further: potency means the concentration at half of the fitted maximal effect
Procedure, shortened: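 CHO cells stably expressing human HTR2A were plated for 18 h at 37 C, then loaded with calcium dye for 1 h. Compounds were preincubated 5 min at room temperature before DOI (4 nM solution) was added. Kinetic fluorescence was read for 3 min.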

[18] = biological target: D(2) dopamine receptor (Homo sapiens) (UniProt P14416); assay: Dopamine D2 receptor (DRD2) small molecule antagonists, cell-based qHTS assay (AID 1963595; active means well fitted inhibition curve with a large enough effect in the signal ratio in the repeat runs, with a control signal flat; the % refers to the signal ratio; further: potency means the concentration at half of the fitted maximal effect)
Procedure, shortened: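 In this cell-based antagonist screen, compounds act for 10 min at room temperature before a 30 min challenge with 12 nM quinpirole and 200 nM NKH477. cAMP is quantified by HTRF competition in DRD2-HEK293 cells containing 0.1 mM Ro20-1724.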

[19] = biological target: Beta-2 adrenergic receptor (Homo sapiens) (UniProt P07550); assay: Adrenergic beta2 receptor (ADRB2) small molecule agonists, cell-based qHTS assay (AID 1963593);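 further: CHO cells stably overexpressing human ADRB2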
Procedure, shortened: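 CHO cells stably over-expressing ADRB2 were plated overnight at 37C, then dosed with compounds plus a stimulation mix containing 100uM IBMX and 25uM Ro-20-1724 for 0.5hr at room temperature. cAMP was measured by HTRF competition, 1hr.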

[20] = p53 small molecule agonists, cell-based qHTS assay with rat liver microsomes (AID 1963578)
Procedure, shortened: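 Metabolic activation is supplied by rat liver microsomes with NADPH (each 0.5 mg/mL final). p53RE-bla cells incubate with compound 16 h at 37 C; reporter activity is measured by LiveBLAzer fluorescence.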

Row | Structure (SMILES) | Potency [1] | Potency [2] | Potency [3] | Potency [4] | Potency [5] | Potency [6] | Potency [7] | Potency [8] | Potency [9] | Potency [10] | Potency [11] | Potency [12] | Potency [13] | Potency [14] | Potency [15] | Potency [16] | Potency [17] | Potency [18] | Potency [19] | Potency [20]
1 | CC1=CCCC(C)(C)C12CCC(C)O2 (stereo not given) | inactive | inactive | inactive | inactive | inactive | inactive | inactive | inactive | inactive | inactive | inactive | inactive | inactive | inactive | inactive | inactive |  |  |  | 
2 | NNc1nc(-c2ccc(N)cc2)cs1 | 54.5 µM (active) | inactive | inactive | inactive | inactive | inactive | inactive | inactive | inactive |  |  | inactive |  | inactive |  | inactive | inactive | inactive |  | 
3 | CC(=O)c1ccc2c(c1)N(CCCN1CCC(CCO)CC1)c1ccccc1S2 | inactive | inactive | inactive | inactive | inactive | inactive | inactive |  | inactive | inactive |  | inactive |  | inactive |  | inactive | 0.326 µM (active) |  |  | 
4 | CCc1ccc(C(c2ccc(CC)cc2)C(Cl)Cl)cc1 | inactive and 27.3 µM (active) | inactive | inactive | inactive | inactive | inactive | inactive | inactive | inactive | inactive |  | inactive | inactive | inactive | inactive | inactive | inactive | inactive | inactive | 
5 | O=[N+]([O-])C1(Br)COCOC1 | 24.3 µM (active) | 38.9 µM (active) | inactive | inactive |  | inactive | inactive | inactive | inactive |  | inactive |  | inactive | inactive | inactive | inactive | inactive |  | inactive | inactive
6 | CCCCc1ccc2nc(NC(=O)OC)[nH]c2c1 | 4.22 µM (active) | inactive | inactive | inactive | inactive |  |  |  |  | inactive | inactive | inactive |  | inactive | inactive | inactive | inactive | inactive | inactive | 
7 | CSc1ccc2c(c1)C(N1CCN(C)CC1)Cc1ccccc1S2 (stereo not given) | inactive | inactive | inactive | inactive | inactive | inactive | inactive | inactive |  | inactive |  | inactive |  |  |  |  |  | 0.0473 µM (active) |  | 
8 | CCCCCCCCCCCC(=O)[O][Sn]([CH2]CCC)([CH2]CCC)[O]C(=O)CCCCCCCCCCC | 33.5 µM (active) | inactive | inactive | inactive | inactive |  | inactive | inactive | inactive | inactive | inactive | inactive | inactive | inactive | inactive | inactive | inactive | inactive | inactive | 
